Drawing on PubChem BioAssay (NCATS), this text covers activation and Potency for 40 molecules.

Inconclusive results are not listed. The source made the active and inactive calls. Calls follow the shape of the dose curve; as a rule, active = well fitted activation curve with a large enough effect; inconclusive = small, poorly fitted or top-dose-only effect; inactive = no such curve, though single readings can be large or run the other way. Numbered stars: 1 amine (or outer) side, 2 acyl side, 3 side chain; on linkers, the order of the positions; unused ones are H or OH. Square brackets hold non-standard residues; d marks the D form. Peptide text beside a SMILES is read from it. * marks the point of attachment. X10 = O=C(C(CC(O)CO)O[*:1])[*:2]; AMC = Cc1cc(=O)oc2cc(N*)ccc12; NMeV = CN[CH](C(=O)O)C(C)C; Cbz = O=C(OCc1ccccc1)*; NMeA = CN[CH](C)C(=O)O; βAla = NCCC(=O)O
Potency is read from the fitted curve at half-maximal effect.

Cellular tumor antigen p53 (Homo sapiens), sequence (P04637 whole entry, looked up): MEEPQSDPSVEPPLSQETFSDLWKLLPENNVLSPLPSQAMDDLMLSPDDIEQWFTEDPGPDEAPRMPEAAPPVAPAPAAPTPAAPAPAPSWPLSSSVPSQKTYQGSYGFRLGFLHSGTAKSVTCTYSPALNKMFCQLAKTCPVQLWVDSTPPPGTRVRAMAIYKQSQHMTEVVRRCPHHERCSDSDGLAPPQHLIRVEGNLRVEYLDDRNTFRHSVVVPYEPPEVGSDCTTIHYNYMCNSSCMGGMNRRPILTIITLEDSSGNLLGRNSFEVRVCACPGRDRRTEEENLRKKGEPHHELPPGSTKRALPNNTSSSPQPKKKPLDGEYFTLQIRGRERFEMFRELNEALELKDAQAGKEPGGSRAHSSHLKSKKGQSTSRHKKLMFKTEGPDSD

The target in the test is Cellular tumor antigen p53 (Homo sapiens) (UniProt P04637). As to the kind of experiment: Primary qHTS for small molecule compounds that upregulate eGFP-tagged delta133p53alpha (in N-terminal) cells. (AID 2060322). Also: nearly all actives have a fitted effect of over 75% in size.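 As to activation: cells pre-induced with doxycycline then dosed without doxycycline; series mostly up to about 56 µM; 0% = DMSO vehicle and 100% = reference activator.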 The conditions noted are these: NCI-H358 eGFP-delta133p53alpha fluorescence, 24 h; activation: active compounds read high. In a few lines:
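NCI-H358 cells pre-induced 24 h with 10 ng/ml doxycycline for eGFP-delta133p53alpha, plated dox-free and exposed 24 h at 37C to titrated compounds. Fixed, Hoechst-stained; gated GFP peak intensity by laser scanning cytometry, normalized to DMSO (0%) and 57.5 uM 5-azacytidine (100%).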
For `COc1cc(/C=C2\CC[C@H]3COC[C@@H](c4cc(F)c(F)c(F)c4)N3C2=O)ccc1-n1cnc(C)c1`, the activation is -13.7% (inactive).
The same measure, in the same setting: the value for `C=C1CCC[C@]2(C)CC/C(=C(/CO)C(=O)OC)C[C@@H]12` was 18.8% (inactive).
On the same count and under the same terms, then `CC(=O)C=C=C1C(C)(C)CC(O)CC1(C)O[C@@H]1O[C@H](CO[C@H]2OC[C@](O)(CO)[C@H]2O)[C@@H](O)[C@H](O)[C@H]1O` (stereo not given in full), with -14.3% (inactive); and `CC(O)C/C=C/C=C/C(=O)OC1C=C2COC(=O)C2(O)C2(C)CCCC(C)(C)C12` (stereo not given), with 5.34% (inactive).
Consider `COC(=O)C[C@H]1[C@]2(C)C3=C(C)[C@H](c4ccoc4)C[C@H]3O[C@@H]2[C@H](O)C2[C@](C)(C(=O)OC)C=CC(=O)[C@@]21C` (stereo not given in full), for which the activation was 2.29% (inactive).
Same read-out and setting: then `C[C@@H]1O[C@@H](O[C@H]2[C@@H]3C=CO[C@@H](O[C@@H]4O[C@H](CO)[C@@H](O)[C@H](O)[C@H]4O)[C@@H]3[C@@]3(CO)O[C@@H]23)[C@H](O)[C@H](O)[C@H]1OC(=O)/C=C/c1ccc(O)cc1`, with -25.2% (inactive).
On the same count and under the same terms, the value for `COc1cc(-c2cccc(O)c2)cc2c1OCO2` was 2.68% (inactive); that for `C/C=C(\C)C(=O)O[C@H]1[C@@H](O[C@]2(COC(=O)CC(C)C)O[C@H](COC(=O)C(C)CC)[C@@H](OC(C)=O)[C@@H]2O)O[C@H](COC(C)=O)[C@@H](O)[C@@H]1O` (stereo not given in full) was 9.16% (inactive).
On the same count and under the same terms, the value for `C/C(=N\O)c1ccc(OCC(=O)N2CCCCC2)cc1` was 3.35% (inactive); that for `C=C1CCC2C(C(C)(C)O)CCC2(C)CC(O)C(=C)CCC1O` (stereo not given) was -12.5% (inactive).
Regarding `CC(C)COc1ccc(CNC(=O)N(Cc2ccc(F)cc2)C2CCN(C)CC2)cc1`, the activation is -15.7% (inactive).
On the same count and under the same terms, then `C=CC(C)(C)C12C=C(OC)C(=O)N3C(C(C)C)C(=O)NC31N(OC)c1ccccc12` (stereo not given), with -9.16% (inactive); and `Cc1cc2c(cc1N1C(=O)c3cccc4c(CCCO)ccc(c34)C1=O)n(C)c(=O)n2C`, with 5% (inactive); and `CC1(C)CC[C@]2(C(=O)O[C@@H]3O[C@H](CO)[C@@H](O)[C@H](O)[C@H]3O)CC[C@]3(C)C(=CCC4[C@@]5(C)C[C@@H](O)[C@H](O)C(CO)(CO)C5CC[C@]43C)C2[C@@H]1O` (stereo not given in full), with -15.3% (inactive).
For the molecule `NC(N)=NC(=O)c1cnn(-c2cccc3ncccc23)c1C1CC1`, the activation is 25% (inactive).
Same read-out and setting: the value for `C[C@@H]1O[C@@H](O[C@H]2[C@H](O[C@H]3[C@H](O[C@H]4CC[C@@]5(C)C(CC[C@]6(C)C5CC=C5[C@@H]7CC(C)(C)C[C@@H](O)[C@]7(C)CC[C@]56C)C4(C)C)O[C@H](C(=O)O)[C@@H](O)[C@@H]3O)O[C@H](C(=O)O)[C@H](O)[C@@H]2O)[C@H](O)[C@H](O)[C@H]1O` (stereo not given in full) was -16.8% (inactive); that for `COc1cc(/C=C/C(=O)O[C@@H]2O[C@H](CO)[C@@H](O)[C@H](O)[C@H]2O)ccc1O` was 4.46% (inactive).
Same read-out and setting: the value for `C[C@@H]1C(=O)O[C@H]2CC34[C@H]5C[C@@H](C(C)(C)C)C36[C@@H](OC(=O)[C@@H]6O)O[C@@]4(C(=O)O5)[C@]21O` (stereo not given in full) was 19.1% (inactive).
Still for that read-out and setting: the value for `Nc1ncnc2c1nc(Cl)n2C1OC2COP(=O)(O)OC2C1O` (stereo not given) was -12.3% (inactive); that for `Cc1cc(=O)oc2cc(NC(=O)[C@H](CCC(=O)O)NC(=O)[C@H](CC(C)C)NC(=O)[C@H](CC(C)C)NC(=O)OCc3ccccc3)ccc12` (Cbz-Leu-Leu-Glu-{AMC}) was 2.33% (inactive).
Regarding `CCCCc1nc(C)c(CC(=S)N(C)C)c(=O)n1Cc1ccc(-c2ccccc2-c2nn[nH]n2)cc1`, the activation was 18.1% (inactive).
Still for that read-out and setting: then `C[C@]12CC/C(=N\OCC(=O)O)C=C1CC[C@@H]1[C@@H]2[C@@H](O)C[C@@]2(C)[C@H]1CC[C@]2(O)C(=O)CO`, with 5.67% (inactive); and `Cn1nnc(-c2ccc(-c3ccc(N4C[C@H](CO)OC4=O)cc3F)cn2)n1`, with -5.36% (inactive).
Turning to `C/C1=C/CCC2=CC(OC2=O)C(C)(C)/C=C/C1=O` (stereo not given), the Potency is 4.26 µM (active).
Regarding `C[C@@H]1O[C@@H](O[C@H]2[C@H](OC(=O)[C@]34CCC(C)(C)C[C@H]3C3=CCC5[C@@]6(C)CC[C@H](O[C@@H]7O[C@H](C(=O)O)[C@@H](O)[C@H](O)[C@H]7O[C@@H]7O[C@H](CO)[C@H](O)[C@H](O)[C@H]7O)[C@@](C)(C=O)C6CC[C@@]5(C)[C@]3(C)C[C@H]4O)O[C@H](C)[C@H](O[C@@H]3O[C@H](C)[C@H](O)[C@H](O)[C@H]3O)[C@@H]2O)[C@H](O)[C@H](O)[C@H]1O[C@@H]1OC[C@@H](O)[C@H](O[C@@H]2O[C@H](CO)[C@@H](O)[C@H](O)[C@H]2O)[C@H]1O` (stereo not given in full), the activation was -6.87% (inactive).
Still for that read-out and setting: the value for `C=CC1(C)CC(O)C(C(=C)C(=O)OC)C(O)C1C(=C)CO` (stereo not given) was -14.5% (inactive); that for `COc1c2c(c(C)c3c1C(=O)OC3)OC1(C)CC(O)C34OC(OC)(CC(OC(C)=O)C3(C)C1C2)OC4(C)C` (stereo not given) was -5.36% (inactive); that for `O=C1COC2(CCN(S(=O)(=O)c3ccc(-c4ccc5cccnc5c4)cc3)CC2)CN1C1CC1` was -15.7% (inactive).
On to `N#Cc1cccc(C(=O)Nc2cc(-c3ccccc3)nn2-c2ccccc2)c1`, for which the activation is -0.893% (inactive).
With `CC[C@H](C)/C=C(C)/C=C/C1=CC2=CC(=O)[C@]3(C)OC(=O)[C@@H](C(C)=O)[C@@H]3C2=CO1`, the Potency was 18.6 µM (active).
With `CC(=O)OC[C@]12[C@H](OC(C)=O)[C@H](OC(=O)c3ccccc3)[C@@H]3[C@@H](OC(C)=O)[C@]1(OC3(C)C)[C@H](C)C[C@H](OC(=O)c1ccccc1)[C@@H]2OC(=O)c1ccccc1`, the activation was -31.3% (inactive).
Same read-out and setting: the value for `C[C@]12C[C@@H](O)[C@@H]3C[C@@]1(O[C@@H]1O[C@H](CO)[C@@H](O)[C@H](O)[C@H]1O)[C@]3(COC(=O)c1ccccc1)C(=O)O2` was 25.9% (inactive).
Still for that read-out and setting: then `NC[C@H]1CCC[C@@H](CNC(=O)[C@@H](Cc2c[nH]c3ccccc23)NC(=O)N2CCC3(C=Cc4ccccc43)CC2)C1`, with 3% (inactive); and `CCC(C)C1NC(=O)C2CCCN2C(=O)C(CC(O)CO)OC(=O)CCNC(=O)C(C)N(C)C(=O)C(C(C)C)N(C)C1=O` (stereo not given) (cyclo([X10]PI[NMeV][NMeA][βAla]); configuration not given here), with -16% (inactive); and `CC1(C)CCCC2(C)C3=C(C(=O)OC3O)C(O)CC12` (stereo not given), with 9.92% (inactive).
On the same count and under the same terms, then `C=C(C(=O)O)C1CCC2(C)CCC(O)C(C)(O)C2C1` (stereo not given), with 8.04% (inactive).
In the case of `C=C1[C@H]2CCC3[C@]4(C)CCC[C@@](C)(C(=O)O)C4CC[C@]3(C2)[C@H]1OC(C)=O` (stereo not given in full), the activation was -17.6% (inactive).
With `C=C(C)C1Cc2cc(C(=O)OC3OC(CO)C(O)C(O)C3O)ccc2O1` (stereo not given), the activation was 9.92% (inactive).
Same read-out and setting: the value for `COc1cccc(NC[C@@H](O)Cn2c3ccc(Br)cc3c3cc(Br)ccc32)c1` was 29.6% (inactive); that for `C=C1[C@H](OC(C)=O)[C@H]2[C@@H](OC(C)=O)[C@](C)(OC(C)=O)C[C@]2(OC(C)=O)C(=O)[C@H](C)/C=C/C(C)(C)C(=O)[C@H](OC(=O)C(C)CC)[C@H]1OC(C)=O` (stereo not given in full) was -14.5% (inactive).
